Source: PubChem
PKM2 act = PKM2 (human) enzyme activation | purified PKM2, Kinase-Glo ATP luminescence, activation; response scale: 0% is enzyme alone, no compound | Potency, µM (series often up to 57.5 µM), without a hit: at the top dose activation, actives largely listed as activators | AID 1631 | P14618 | 0.34% of 260,000 active; also: potency is read from the fitted curve at half-maximal effect; % is scaled to controls: 0 for no effect and ±100 for the full control effect; nearly all actives have a fitted effect of over 55% in size
Target sequence (P14618 whole entry, looked up): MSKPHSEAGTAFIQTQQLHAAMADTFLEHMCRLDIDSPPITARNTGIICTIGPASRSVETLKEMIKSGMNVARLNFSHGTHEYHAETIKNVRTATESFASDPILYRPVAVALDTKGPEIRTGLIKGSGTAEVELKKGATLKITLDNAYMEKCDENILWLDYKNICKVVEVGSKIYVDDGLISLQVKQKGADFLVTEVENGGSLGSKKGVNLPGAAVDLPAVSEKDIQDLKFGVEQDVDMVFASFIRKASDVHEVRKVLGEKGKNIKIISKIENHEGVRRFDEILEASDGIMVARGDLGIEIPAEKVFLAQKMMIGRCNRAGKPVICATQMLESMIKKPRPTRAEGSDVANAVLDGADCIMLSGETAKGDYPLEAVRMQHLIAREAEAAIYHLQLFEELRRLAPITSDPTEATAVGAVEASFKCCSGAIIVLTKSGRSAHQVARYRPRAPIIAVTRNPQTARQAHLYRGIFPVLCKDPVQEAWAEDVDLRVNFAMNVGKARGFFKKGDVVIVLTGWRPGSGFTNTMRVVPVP
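Kinase-Glo luminescence reports ATP generated from ADP (0.1 mM) and PEP (0.5 mM) by purified hPK-M2 after 1 h at room temperature, pH 7.2 imidazole buffer; intermediate enzyme activity allows detecting inhibitors and activators.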
IL-2 act = activators of IL-2; 0.065% of 360,000 active; activation, % (series mostly up to about 46 µM); IL-2 activation reporter assay, cell-based qHTS; stimulated with anti-CD3/CD4/CD28 beads; in transgenic mouse T cells; AID 652025; in the data active = activation above about 50%; inconclusive = mostly about 30% to 49%; also: 0% is about no effect
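First, unstimulated transgenic mouse T cells were exposed to compound for 60 min. Next, anti-CD3/anti-CD4-coated beads with anti-CD28 were added. Finally, after 18 h at 37 degrees C, EGFP and DsRed were imaged.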
Pin1 inh = human Pin1 inhibition; Q13526; Pin1 FP peptide displacement, HiFluor488, 10 min; Potency, µM (titrated, usually from 115 µM), without a hit: top-dose activity, negative = inhibition, usual class: inhibitors; 0.009% of 390,000 active; active = well fitted inhibition curve with a large enough effect in the polarisation, with a control signal flat, not every such curve was filed as active; inconclusive = small, poorly fitted or top-dose-only effect, or effect the other way, or a change in a side signal; inactive = no such curve, though single readings can be large or run the other way; the % refers to the polarisation; also: potency is read from the fitted curve at half-maximal effect; % is scaled to controls: 0 for no effect and ±100 for the full control effect
Integrin act MD = integrin-mediated muscular dystrophy alleviation activation; alpha7betagal myoblasts, beta-gal FDG fluorescence, 48 h; Potency, µM (highest dose often 38.3 µM), for the others: top-dose activation, most hits filed as activators; 0.064% of 350,000 active;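 also: potency is read from the fitted curve at half-maximal effect; 100% = response of the positive control SU9516; nearly all actives have a fitted effect of over 60% in size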
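Alpha7betagal+/- myoblasts (passage 13) were plated 16-24 hr, then exposed to compounds (1:260 dilution of DMSO stock) for 48 hours at 37C. After MPER lysis, β-galactosidase reporter activity was read as FDG fluorescence (ex 480/em 540) after 30 minutes.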
USP2a block = inhibitors of human ubiquitin-specific protease USP2a; O75604; USP2 core, Ub-CHOP2 coupled fluorogenic reporter, 485/531; 0.01% of 330,000 active; Potency, µM (top dose mostly 38.3 µM), for the others: at the highest dose activity change, negative = inhibition, usual class: inhibitors;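 also: potency is read from the fitted curve at half-maximal effect; plate controls were DMSO wells for no effect and full inhibition by NEM control for full effect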
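USP2 core (10nM final) preincubated 30min RT with compound in 20mM Tris-HCl pH 8.0, 2mM CaCl2, 2mM beta-mercaptoethanol, 0.05% CHAPS; 25nM Ub-CHOP2 plus 25nM reporter substrate added, fluorescence (Ex485/Em531) read after 60min.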
ClpP mod = qHTS Assay for Activators of ClpP; purified B. subtilis ClpP, FRET peptide cleavage, 20 min; 1.9% of 340,000 active; Potency, µM (doses to about 57.5 µM), for the others: at the highest dose activity change, negative = active; active = well fitted falling curve with a large enough effect; inconclusive = small, poorly fitted or top-dose-only effect; inactive = no such curve, though single readings can be large or run the other way; also: potency is read from the fitted curve at half-maximal effect; the source files actives as falling curves though it sought activators and does not explain the sign; nearly all actives have a fitted effect of over 65% in size
Target sequence (P80244 whole entry, looked up): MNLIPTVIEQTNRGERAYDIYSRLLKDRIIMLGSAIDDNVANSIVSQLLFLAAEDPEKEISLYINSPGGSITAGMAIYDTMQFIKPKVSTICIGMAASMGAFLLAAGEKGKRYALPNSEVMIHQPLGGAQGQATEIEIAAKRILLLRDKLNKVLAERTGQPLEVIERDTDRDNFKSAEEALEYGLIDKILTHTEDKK
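ClpP 10 microg/mL final, pH 8 Tris/KCl buffer with BSA, glycerol, Tween-20; compound pinned in; FRET-FV substrate; RT 20 min; Ex320/Em430; ΔFRET vs ADEP 5.8 microM, DMSO, no enzyme.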
Starred values were filed as active, the others as inactive; ? = inconclusive; / = not tested or not shown. A selection: hits, their analogues and other compounds. The true share with any hit is near 1.9%. Unless noted, calls follow the shape of the dose curve; as a rule, active = well fitted curve in the direction sought with a large enough effect; inconclusive = small, poorly fitted or top-dose-only effect, or another doubt; inactive = no such curve, though single readings can be large; an effect the other way counts as inactive or inconclusive.

SMILES	PKM2 act	IL-2 act	Pin1 inh	Integrin act MD	USP2a block	ClpP mod
CC(C)CCNC(=O)C(c1cccnc1)N(CCc1ccccc1)C(=O)Cn1nnc2ccccc21 (stereo unspecified)	-10.5%	1.7	5.3%	-21.0%	0.3%	17.8µM*
CC(C)CN(Cc1c(O)ccc2c3c(c(=O)oc12)CCC3)CC(C)C	-8.6%	-3.2	-5.2%	0.1%	1.3%	12.6µM*
CC(C)C(OC(=O)CNC(=O)c1ccccc1)C(=O)Nc1cc(C(F)(F)F)ccc1Cl (stereo unspecified)	/	/	0.6%	/	/	/
COc1ccc(-c2csc3ncnc(N4CCN(c5ccccc5O)CC4)c23)cc1	3.5%	-3.1	-3.3%	11.8%	-2.6%	?
CS/C(=N\S(=O)(=O)c1cccs1)Nc1ccc(F)c(Cl)c1	-4.3%	-0.8	-1.8%	13.6%	12.4%	20µM*
O=S(=O)(c1ccccc1)N1CCN(c2nc(-c3cccs3)nc3ccccc23)CC1	-0.7%	/	?	/	2.5%	?
Cc1ccc(C(=O)NCc2nnc3c(C(F)(F)F)cc(Cl)cn23)o1	0.8%	-3.5	-3.6%	12.3%	2.6%	-2.4%
O=[N+]([O-])c1ccccc1/C=C1\C=Cc2ccccc21	/	/	/	/	/	1.6%
CCCCn1c(N)c(N(CCC(C)C)C(=O)c2ccccc2-n2cnnn2)c(=O)[nH]c1=O	/	0.9	-4.8%	7.0%	-0.9%	28.2µM*
CCOc1ccc2nc(NC(=O)CSc3nc(SC)ns3)sc2c1	-2.2%	0.1	16.8%	8.9%	-8.0%	28.2µM*
CS(=O)(=O)Nc1ccc(C2=NN(C(=O)c3ccco3)C(c3ccc(F)cc3)C2)cc1 (stereo unspecified)	12.6µM*	-2.4	13.5%	33.3%	-11.2%	/
Cc1ccc2nc(-c3ccc(NC(=O)CN(c4ccccc4C)S(C)(=O)=O)cc3)sc2c1	-0.1%	-2.2	20.8%	-30.0%	2.6%	25.1µM*
C[n+]1ccc(/C=C/c2ccc([N+](C)(C)C)cc2)c2ccccc21	/	/	/	/	/	-8.1%
O=C(NCc1cccs1)c1cnc2ccccn2c1=O	13.5%	-0.5	-3.7%	-6.3%	-1.0%	25.1µM*
COc1ccc(N2C(=O)c3ccccc3NC23CCCCC3)cc1	-4.1%	-0.7	-13.0%	-0.5%	-1.1%	28.2µM*
COC(=O)c1cnc2c(C(F)(F)F)cccc2c1OC	-1.4%	-0.6	1.6%	13.2%	0.6%	15.8µM*
CCOC(=O)c1ccccc1OCc1cc(C2Nc3ccccc3C(=O)N2c2cccc3ccccc23)ccc1OC (stereo unspecified)	/	/	4.0%	/	/	4.2%
Cc1ccc2[nH]c(=O)c(CN(CCc3ccccc3)Cc3nnnn3CC3CCCO3)cc2c1 (stereo unspecified)	-0.4%	-0.6	-2.3%	-7.5%	1.6%	-3.8%
COc1cc(-c2nc3ccccn3c2/N=C/c2ccccc2)ccc1O	-8.5%	-1.5	-0.8%	-40.2%	-0.6%	31.6µM*
O=C(O)COc1ccc(-c2nc(-c3ccccc3)c(-c3ccccc3)[nH]2)cc1	7.4%	-1.2	-2.4%	-8.4%	0.3%	/
CCN1CCc2c(sc(NC(=O)c3ccc(S(=O)(=O)N(C)c4ccccc4)cc3)c2C(=O)NC)C1	-3.3%	-0.8	?	?	-1.3%	-2.0%
O=C(C(Cc1ccccc1)N1C(=O)C2C3C=CC(C3)C2C1=O)N1CCCCC1 (stereo unspecified)	-0.9%	2.1	0.6%	-20.6%	4.6%	20µM*
O=C(c1nc2nc(-c3ccc(Cl)cc3)cc(C(F)(F)F)n2n1)N1CCOCC1	1.5%	-3.1	8.5%	-1.8%	1.1%	17.8µM*
N#Cc1c(NC(=O)CSc2nc(-c3ccccc3)cc(C(F)(F)F)n2)sc2c1CCC2	-0.3%	0.9	-14.5%	0.7%	2.8%	25.1µM*
CNC(=O)C1(C(F)(F)F)C/C(=C\Cc2ccccc2)CCCO1 (stereo unspecified)	/	/	2.4%	/	/	/
SMILES	PKM2 act	IL-2 act	Pin1 inh	Integrin act MD	USP2a block	ClpP mod
O=C(COC(=O)c1cc2ccccc2oc1=O)Nc1ccc(F)cc1F	-8.7%	-2.5	7.3%	4.47µM*	-1.2%	-26.1%
CCCC(C)NC(=O)CN1C(=O)c2cccc3cccc1c23 (stereo unspecified)	-1.5%	-0.4	-0.7%	-28.2%	-0.9%	22.4µM*
C=CCN(CC=C)C(=O)COC(=O)c1ccc(Sc2ncn[nH]2)c([N+](=O)[O-])c1	-2.8%	-1.8	-0.7%	-31.5%	-1.5%	/
Cc1cccc([S+](=O)([O-])NC2CCN(C#N)CC2)c1	/	/	-0.2%	/	/	/
CCOC(=O)c1c(C)nc2c(c(SC)nn2-c2ccccc2)c1N	-9.9%	0.4	-14.1%	12.4%	0.1%	25.1µM*
O=C(NCCCN1CCOCC1)c1cc2ccccc2oc1=O	-5.6%	-0.5	-7.7%	-9.9%	2.1%	28.2µM*
CC1(C)Cc2c(C#N)c(SCCO)nc(N3CCOCC3)c2CO1	/	-2.8	0.1%	-29.1%	3.6%	-1.8%
Cc1cccc(CSC2=CS(=O)(=O)c3ccccc3N2)c1	-1.7%	-3.3	-0.7%	-2.2%	3.9%	1.4%
O=C(OCC#CCSc1nnc(-c2cccc3ncccc23)o1)c1ccc(F)cc1	/	/	9.2%	/	/	/
Cc1ccc(C)c(Oc2cc(F)nc(N)n2)c1	/	17.3	6.0%	15.8%	3.9%	17.8µM*
Cn1nnnc1Sc1ncnc2scc(-c3ccccc3F)c12	/	/	-7.8%	/	/	/
Cc1ccc2cc(CN(CCCN3CCOCC3)C(=O)NC3CCCCC3)c(=O)[nH]c2c1C	-1.3%	-1.0	-2.2%	-9.4%	-1.0%	28.2µM*
